Source: PubChem BioAssay
3T3 cytotox: kills NIH 3T3 cells; NIH 3T3 viability, CellTiter-Glo ATP luminescence, 48-72 h; Potency, µM (top dose mostly 96.7 µM), hits mostly inhibitors; 4.3% of 94,000 active; further: nearly all actives have a fitted effect of over 55% in size
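Viability of NIH 3T3 cells after 48 or 72 hr compound treatment at 37 °C was assessed by CellTiter-Glo, with luminescence imaged following a 10 min room-temperature step.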
hNpr1 antagonist: blocks ANP-stimulated signaling of human Npr1 receptor | HEK293 hNpr1 GloSensor cGMP, ANP-stimulated luminescence | Potency, µM (top dose mostly 46.3 µM), usual class: inhibitors | 1.6% of 76,000 active | P16066; calls by dose curve; further: nearly all actives have a fitted effect of over 60% in size
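HEK293 cells stably expressing human Npr1 and cGMP GloSensor pGS-40F, loaded 2 h with 2% GloSensor reagent, given compound 30 min at room temperature. Luminescence read before and 20 min after 0.1 nM hNppA.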
HEK cytotox: kills HEK 293 cells | HEK 293 viability, ATP luminescence (CellTiter-Glo), 48-72 h | Potency, µM (series often up to 115 µM), usual class: inhibitors | 6.6% of 94,000 active; further: nearly all actives have a fitted effect of over 60% in size
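qHTS cytotoxicity; HEK 293, 250 cells/well; compound pinned; 48 or 72 hr, 37 degree Celsius, 5% CO2, 95% humidity; CellTiter-Glo, 10 min RT; luminescence (ATP).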
FLuc inh: Photinus pyralis luciferase inhibition. purified P. pyralis luciferase, luminescence, biochemical. Potency, µM (highest dose often 115 µM), usual class: inhibitors. 2.5% of 76,000 active; further: nearly all actives have a fitted effect of over 65% in size
Target sequence (P08659 whole entry, looked up): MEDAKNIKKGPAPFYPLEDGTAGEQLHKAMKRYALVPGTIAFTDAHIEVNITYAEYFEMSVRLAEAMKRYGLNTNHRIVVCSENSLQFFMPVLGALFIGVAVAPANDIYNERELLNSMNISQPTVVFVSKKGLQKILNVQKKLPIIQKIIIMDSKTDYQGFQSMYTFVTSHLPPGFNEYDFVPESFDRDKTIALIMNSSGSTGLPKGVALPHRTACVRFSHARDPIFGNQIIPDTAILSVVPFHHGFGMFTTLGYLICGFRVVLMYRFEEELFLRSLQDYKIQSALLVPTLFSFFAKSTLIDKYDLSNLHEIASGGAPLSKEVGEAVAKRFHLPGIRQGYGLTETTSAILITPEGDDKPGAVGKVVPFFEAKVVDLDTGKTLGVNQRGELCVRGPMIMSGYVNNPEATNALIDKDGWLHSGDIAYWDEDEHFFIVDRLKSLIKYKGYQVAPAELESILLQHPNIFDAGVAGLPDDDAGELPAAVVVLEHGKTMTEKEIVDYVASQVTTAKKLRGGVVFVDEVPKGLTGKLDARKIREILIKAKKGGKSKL
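Luminescence read by CCD imager after adding enzyme (10nM final) to wells holding compound, titrated in qHTS. Substrates 10uM each D-luciferin and ATP; buffer 50mM Tris acetate pH 7.5, 10mM Mg acetate, Tween-20, BSA.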
A number is an active result; ! = not active in a repeat. A selection: hits, their analogues and other compounds. The true share with any hit is near 11%. Unless noted, the call rests on the fitted dose curve; in most records, active means well fitted curve in the direction sought with a large enough effect; inconclusive means small, poorly fitted or top-dose-only effect, or another doubt; inactive means no such curve, though single readings can be large; an effect the other way counts as inactive or inconclusive.

`O=C(C1CCCN1C(=O)c1ccc(Cl)nc1)N1CCC(N2Cc3ccccc3C2=O)CC1` (configuration not stated) gave 3T3 cytotox inactive and HEK cytotox inactive.
Cc1cc(C)cc(-c2ccc(CN3CCCC(c4nc5ccc(F)cc5c(=O)[nH]4)C3)cc2)c1 (configuration not stated) was read as 3T3 cytotox 17.8µM, hNpr1 antagonist inactive, HEK cytotox 39.8µM! and FLuc inh inactive.
For CC(C)N1CCC(OCCCNC(=O)C2Cn3cccc3C(=O)N2C)CC1 (configuration not stated) the results were 3T3 cytotox inactive and HEK cytotox inactive.
Screening CN1C(=O)CCC2(CNC(=O)c3ccncc3)CCCC=C12 (configuration not stated) returned 3T3 cytotox inactive, hNpr1 antagonist inactive, HEK cytotox inactive and FLuc inh inactive.
`Clc1cccc(CN2CC[C@H](c3nc4ccccc4o3)C2)c1` gave 3T3 cytotox inactive, hNpr1 antagonist inactive, HEK cytotox inconclusive and FLuc inh inactive.
`Cc1ccc(CNC(=O)c2ccc3c(c2)CN(Cc2cccc(F)c2F)CCO3)cc1` gave 3T3 cytotox inconclusive, hNpr1 antagonist inactive, HEK cytotox 79µM and FLuc inh inactive.
Screening O=c1n(-c2ccncc2)nc2n1CCN(Cc1ccc(OC(F)(F)F)cc1)C2 returned 3T3 cytotox inconclusive, hNpr1 antagonist inconclusive, HEK cytotox 22µM and FLuc inh inactive.
For Cn1ncc2c(C(=O)NCC#N)cc(-c3ccccc3C(F)(F)F)nc21 the results were 3T3 cytotox inconclusive and HEK cytotox inactive.
CNC(=O)CCn1ncc2cc(OCc3ccccc3-c3cccnc3)ccc21 was read as 3T3 cytotox inconclusive, hNpr1 antagonist inactive, HEK cytotox inconclusive and FLuc inh inactive.
For Cc1ncccc1-c1nc2cc(C(=O)NC3CC3)ccc2o1 the results were 3T3 cytotox 89.1µM and HEK cytotox inconclusive.
`Cc1ccc(-c2nnc3ccc(NCCN(C)C)nn23)nc1` gave 3T3 cytotox inconclusive, hNpr1 antagonist inactive, HEK cytotox inactive and FLuc inh inactive.
Screening CCOc1ccccc1NC(=O)N1CCC(n2c(C)cnc2-c2cccnc2)C1 (configuration not stated) returned 3T3 cytotox inactive and HEK cytotox inactive.
For O=C(c1nnc(COc2ccc(F)cc2)n1-c1ccccc1)N1CCC[C@@H]1C(c1ccccc1)c1ccccc1 the results were 3T3 cytotox 6.3µM, hNpr1 antagonist inactive, HEK cytotox inconclusive and FLuc inh inactive.
`COc1ccc(-c2cc(-c3ccncc3)c3cncn3c2)cn1` gave 3T3 cytotox inconclusive, hNpr1 antagonist inactive, HEK cytotox inconclusive and FLuc inh inactive.
For O=C(Nc1cnc(-c2cccc(Cl)c2)nc1)c1ccc(F)cc1Cl the results were 3T3 cytotox inconclusive, hNpr1 antagonist inconclusive, HEK cytotox inconclusive and FLuc inh 11µM.
O=C(CCCc1ccccc1)NCc1nnc2cc(-c3nc(C4CC4)no3)ccn12 was read as 3T3 cytotox inactive, hNpr1 antagonist inactive, HEK cytotox inconclusive and FLuc inh inactive.
Screening CCc1ccc(S(=O)(=O)N2CCC(n3cnnc3COC)CC2)cc1 returned 3T3 cytotox inactive, hNpr1 antagonist inactive, HEK cytotox inactive and FLuc inh inactive.
Screening CC(C)Cn1ccc2c(NC(=O)C[C@H]3NC(=O)c4ccccc4NC3=O)cccc21 returned 3T3 cytotox 28.2µM, hNpr1 antagonist inactive, HEK cytotox inconclusive and FLuc inh inactive.
For O=c1cc(-c2ccncc2)oc2c(-c3cccc(CO)c3)nccc12 the results were 3T3 cytotox 45µM, hNpr1 antagonist inactive, HEK cytotox inactive and FLuc inh inactive.
For CCC1Oc2ccc(NS(=O)(=O)c3ccccc3)cc2CN(Cc2ccc(F)cc2)C1=O (configuration not stated) the results were 3T3 cytotox inconclusive, hNpr1 antagonist inactive, HEK cytotox 35µM and FLuc inh inactive.
Screening CCCCNc1nc2c(s1)C[C@]1(C)CC[C@@H]3[C@H](OC(=O)[C@H]3C)[C@H]1[C@@H]2C returned 3T3 cytotox inconclusive, hNpr1 antagonist 18µM, HEK cytotox inconclusive and FLuc inh inconclusive.
CC(=O)NC[C@H]1CCN(S(=O)(=O)c2ccc3c(c2)CCC3)C[C@H]1N(C)C was read as 3T3 cytotox inactive, hNpr1 antagonist inactive, HEK cytotox inactive and FLuc inh inactive.
